Experimental data from ChEMBL document CHEMBL3433997, “St. Jude Leishmania screening dataset” (2016).

What was measured:
Assay type in all cases: functional
[1] = biological target: Solute carrier family 2, facilitated glucose transporter member 1 (Homo sapiens) (UniProt P11166); assay: ST_JUDE_LEISH: Cytotoxicity at 2uM final concentration against transgenic Leishmania Mexicana promastigotes LmGLUT1 that are glucose transport deficient and complemented with the human glucose transporter GLUT1. Activity is measured by DNA content using SYBR green in vitro
Sequence of Solute carrier family 2, facilitated glucose transporter member 1 (Homo sapiens) (P11166 whole entry): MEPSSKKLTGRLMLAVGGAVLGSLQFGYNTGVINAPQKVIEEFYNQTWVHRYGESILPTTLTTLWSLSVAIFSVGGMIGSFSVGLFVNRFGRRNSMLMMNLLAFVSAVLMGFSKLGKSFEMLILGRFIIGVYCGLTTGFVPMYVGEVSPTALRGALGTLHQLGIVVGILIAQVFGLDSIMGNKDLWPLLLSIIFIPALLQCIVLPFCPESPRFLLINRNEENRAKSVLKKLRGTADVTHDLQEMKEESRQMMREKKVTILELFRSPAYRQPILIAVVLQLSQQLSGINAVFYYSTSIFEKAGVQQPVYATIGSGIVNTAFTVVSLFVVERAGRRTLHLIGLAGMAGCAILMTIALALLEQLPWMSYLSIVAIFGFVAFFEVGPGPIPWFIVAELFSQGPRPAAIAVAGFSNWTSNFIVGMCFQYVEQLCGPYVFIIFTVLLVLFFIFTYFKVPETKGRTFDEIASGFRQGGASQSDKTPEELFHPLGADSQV

[2] = biological target: Hexose transporter 1 (Plasmodium falciparum) (UniProt O97467); assay: ST_JUDE_LEISH: Cytotoxicity at 2uM final concentration against transgenic Leishmania Mexicana promastigotes LmPfHT that are glucose transport deficient and complemented with the Plasmodium falciparum hexose transporter. Activity is measured by DNA content using SYBR green in vitro
[3] = biological target: Glucose transporter (Leishmania mexicana) (UniProt O61059); assay: ST_JUDE_LEISH: Cytotoxicity at 2uM final concentration against transgenic Leishmania Mexicana promastigotes LmGT2 that are glucose transport deficient and complemented with the L. Mexicana glucose transporter 2. Activity is measured by DNA content using SYBR green in vitro

| Structure (SMILES) | inhibition [1] | inhibition [2] | inhibition [3] |
| --- | --- | --- | --- |
| Cc1ccc2cc(NCCCCCCCCON3C(N)=NC(N)=NC34CCCCC4)ccc2n1 | 8.51% | 8.23% | 9.59% |
| CSCCC(C(=O)O)N1C(=O)c2ccccc2C1=O (stereo unspecified) | 0.66% | 1.03% | 0.77% |
| COc1cc(OC)cc(C(=O)N2CCOC(CCN3CCC(c4ccccc4)CC3)(c3ccc(Cl)c(Cl)c3)C2)c1 (stereo unspecified) | 0.22% | -0.92% | -1.58% |
| COc1ccc2nccc([C@@H](O)CN3CCC(NCc4cc5c(F)ccc(F)c5[nH]4)CC3)c2n1 | 87.9% | 86.8% | 87.2% |
| NCCCNc1nc(Nc2cccc(C(N)=O)c2)c2c(=O)[nH]ccc2n1 | -0.41% | 1.23% | 0.77% |
| CN(C)CCOc1ccc(-c2cc(-c3ccc(Cl)c(O)c3)c(-c3ccncc3)o2)cc1 | 4.55% | -0.72% | 4.9% |
| CO/C(=C\C=C\c1cc2cc(Cl)c(Cl)cc2[nH]1)C(=O)NCCCN1CCN(c2cccc(CCO)c2)CC1 | -0.14% | 1.35% | -0.1% |
| COc1cc(CNc2ccc(N3CCCC3)cc2)cc(Cl)c1OC | -2.15% | -4.72% | 1.78% |
| CCc1cc(OC)c(C(=O)NC2CCN(C[C@H](O)c3ccnc4ccc(OC)cc34)CC2)cc1Br | 1.58% | -0.43% | -0.3% |
| N#Cc1ccc2c(c1)CCN(CCC1CCC(NC(=O)/C=C/c3ccc4ccccc4c3)CC1)CC2 (stereo unspecified) | -0.35% | -1.71% | -1.14% |
| Nc1nc(N)c2c(Sc3ccc(F)cc3)cccc2n1 | 6.11% | 6.64% | 7.67% |
| O=C(CCc1cccc(O)c1)NCC(NCCCNc1cc(=O)c2ccccc2[nH]1)c1cc(Br)cc(Br)c1 (stereo unspecified) | 8.91% | 5.63% | 6.84% |
| CCCCCNC(=N)c1ccc(OCCCCCOc2ccc(C(=N)NCCCCC)cc2)cc1 | 19.6% | 25.9% | 5.15% |
| Cc1cc(O)c(-c2ccc(Oc3ccc(F)cc3)cc2)c(C)n1 | 0.78% | -0.19% | -3.08% |
| O=C(/C=C/c1ccccc1)N1CCOC(CCN2CCC(c3ccccc3)CC2)(c2ccc(Cl)c(Cl)c2)C1 (stereo unspecified) | 13.3% | 7.51% | 7.43% |
| CS(=O)(=O)Cc1ccc(Nc2nccc(-c3c(-c4cccc(NC(=O)C5CCCCC5)c4)nn4ncccc34)n2)cc1 | 3.22% | 5.62% | 1.63% |
| Cc1cccc2nc(-c3cccc(-c4ccc(NC(=O)c5cccc(C(N)=O)c5)cc4)c3)[nH]c12 | 1.01% | 1.42% | 1.38% |
| CCCCCCCn1c(=N)n(CC(O)c2ccc(Cl)c(Cl)c2)c2ccccc21 (stereo unspecified) | 8.14% | 7.92% | 13.2% |
| O=C(Cc1ccc(-c2ccccc2)cc1)N[C@H]1CCN(Cc2ccc(OCCCN3CCCCC3)cc2)C1 | 18.6% | 17.2% | 8.12% |
| CC(C)CNCc1cccc(-c2ccc(CN(CCCN3CCN(C)CC3)C(=O)/C=C/c3ccccc3)cc2)c1 | 2.92% | 3.29% | 3.9% |
| Cc1ccc(/C=C/C(=O)NC2CCC(N3CCC(c4ccccc4C)CC3)CC2)cc1C (stereo unspecified) | 4.77% | 4.56% | 1.93% |
| O=C(C=Cc1ccc(Br)cc1)N1CCC(CCN2CCC(c3c[nH]c4ccccc34)CC2)CC1 | 4.46% | 8.48% | 4.25% |
| Cc1nc(-c2cccc(Nc3nccc(NCC(O)c4ccc(C(F)(F)F)cc4)n3)c2)cs1 (stereo unspecified) | 1.28% | 1.67% | -0.68% |
| Cc1[nH]c(C)c(-c2ccc(-c3ccccc3F)nc2)c(=O)c1Cl | 1.2% | -2.36% | 1.16% |

| Structure (SMILES) | inhibition [1] | inhibition [2] | inhibition [3] |
| --- | --- | --- | --- |
| O=C(Nc1ccc(F)cc1)c1cnc(N2CCN(c3ccncc3)CC2)c(Cl)c1 | 16% | 10.4% | 3.86% |
| CN1CCCC(CN2CCN(Cc3cccc(-c4ccc(-c5nc6cc(F)ccc6[nH]5)cc4)c3)CC2)C1 (stereo unspecified) | 2.66% | 1.97% | 1.35% |
| O=S(=O)(c1c(Cl)cc(Cl)cc1Cl)N1CCCCC(c2ccc(Cl)cc2)=N1 | -1.49% | -1.87% | -1.41% |
| COC(=O)c1cc2cccc(NC[C@@H](C)NC[C@H](O)c3cccc(Cl)c3)c2[nH]1 | -0.1% | 1.58% | 1.28% |
| CCN1CCN(CCCCNc2c3ccccc3nc3ccccc23)CC1 | 20.5% | 8.76% | 10.7% |
| COc1ccc(Cl)cc1NC(=O)CN(C)C(=O)c1cnn(-c2ccccc2)n1 | 1.85% | -0.34% | 3.11% |
| COc1ccc(CCNCc2cc3c(C(C)(C)C)nn(-c4ccc(Cl)cc4)c3[nH]c2=O)cc1OC | -2.79% | -2.78% | -5.42% |
| Clc1nc(Cl)c2c(ccn2Cc2ccccc2)n1 | 1.47% | 0.9% | 2.54% |
| Cc1[nH]c(C)c(-c2ccc(CCc3ccc(F)cc3F)cc2)c(=O)c1Br | -0.51% | -1.51% | -2.17% |
| Cc1cc(N[C@@H](Cc2ccccc2)C(=O)NCc2cccc(F)c2)nc(Nc2ccccc2)n1 | 6.85% | 7.5% | 2.63% |
| CC(=O)NC1=NC(C)(C)N(OCc2ccc(Cl)c(Cl)c2)C(NC(C)=O)=N1 | -0.21% | -0.25% | -1.61% |
| Cn1c(=N)n(CC(=O)N2CCc3ccc(Cl)cc3C2Cc2ccc(Cl)c(Cl)c2)c2ccccc21 (stereo unspecified) | 0.36% | 1.29% | 5.67% |
| Cc1cccc(-c2cccc3c(NC(=O)N4CCc5cc6nccc(N7CCN8CCC[C@H]8C7)c6cc54)cccc23)n1 | 0.18% | 0.95% | 1.48% |
| CC(C)COc1ccc(Cl)cc1Cc1ccc(-c2nc3ccc(Cl)cc3[nH]2)o1 | -1.56% | 2.55% | 1.16% |
| COc1cccc(CN(C(=O)Nc2ccccc2F)[C@H]2C[C@H]3C(=O)Nc4cc(F)ccc4C(=O)N3C2)c1 | 4.68% | 4.97% | 5.37% |
| Cc1cccc(C(=O)N2CCN(Cc3cccc(NC(=O)c4cccs4)c3)CC2)c1 | 7.96% | 9.38% | 7.07% |
| CCCNCc1ccc(-c2ccc(CN(CCOC)C(=O)[C@H]3CCCO3)cc2)nc1 | 4.56% | 4.55% | 4.1% |
| COc1ccc(CNCc2ccc(-c3cccc(-c4nc5cccc(C)c5[nH]4)c3)cc2)cc1 | 2.87% | 1.37% | 0.41% |
| Cc1cc(CN2CC[C@H](NC(=O)c3ccc(Cl)c(Cl)c3)C2)ccc1OCCN1CCNCC1 | -0.62% | 0.59% | 0.3% |
| CC(=O)c1cccc(Nc2nc3ccc(OCc4cc(Cl)cc(Cl)c4)c(C#N)c3[nH]2)c1 | 3.61% | 2.38% | 2.87% |
| CN(C)c1ccc(C=CC(=O)NC(=O)c2ccccc2O)cc1 | 3.19% | 2.19% | 1.56% |
| COc1cc(Cc2cnc3nc(N)nc(N)c3c2C)cc(OC)c1OC | 1.29% | 1.49% | 1.69% |
| COc1ccc(NC(=O)C2c3ccccc3C(=O)N(CC(C)C)C2c2cccs2)cc1OC (stereo unspecified) | -0.36% | 0.34% | 0.28% |
| COc1cc(CN2CCC(C(=O)Nc3ccc(-c4cccc(C)c4)cc3)CC2)ccc1O | 8.11% | 7.03% | 4.91% |

| Structure (SMILES) | inhibition [1] | inhibition [2] | inhibition [3] |
| --- | --- | --- | --- |
| Cc1cccc(Nc2nc(N)c3ccccc3n2)c1 | 20.9% | 16.5% | 5.71% |
| CCCC[C@@H](C(=O)NCCc1ccc(Cl)cc1)N1C(=O)CCC1C(=O)Nc1ccc(Cl)c(Cl)c1 (stereo partly specified) | -0.33% | 2.4% | 0.19% |
| N#Cc1cc([N+](=O)[O-])ccc1-n1nc(C(N)=O)n(Cc2cccc(F)c2)c1=S | 11.3% | 8.94% | 5.66% |
| CCc1cccc(-c2cc(N)n(C)c3nc(N)nc(=O)c2-3)c1 | -0.01% | 0.41% | -1.13% |
| O=C(Nc1ccccc1)N1CCC(CN2CCOC(c3ccccc3)(c3ccccc3)C2)CC1 | 7.91% | 4.78% | 7.57% |
| CCN(CCCN1CCCCC1)c1cc(C)nc(Nc2ccc(C)c(Br)c2)n1 | 4.08% | 6.82% | 7.62% |
| COc1ccc2nccc([C@@H](O)CN3CCC(NC(=O)c4cc5c(F)cc(F)cc5[nH]4)CC3)c2c1 | 18.1% | 20.8% | 8.41% |
| O=C(Nc1nc2ccc(Cl)cc2s1)c1csnn1 | -1.77% | -1.39% | -5.77% |
| CCCC(=O)Nc1ccc(OCCCN(Cc2ccccc2F)c2ccc(C#N)c(C(F)(F)F)c2)cc1 | 1.79% | 0.66% | 0.71% |
| CCn1c(-c2nonc2N)nc2c(-c3cccc(Cl)c3)ncc(OCCCNCCc3c[nH]cn3)c21 | 4.7% | 4.78% | 3.45% |
| Cn1ccc2c3c(N)nc(N)nc3ccc21 | 0.43% | 1.8% | 1.34% |
| O=C(CCCCCNC(=O)c1ccc(O)c(-c2ccc(Cl)c(Cl)c2)c1)NCc1cccc(C(F)(F)F)c1 | -1.4% | -1.74% | -4.05% |
| Cc1onc(-c2c(F)cccc2Cl)c1C(=O)Nc1ccccc1I | 2.35% | 2.24% | 2.12% |
| Cc1cc(C2CCN(CCCCNC(=O)c3ccc(-c4ccc(C#N)cc4)cc3)CC2)c(C)cc1O | 4.77% | 3.77% | 4.8% |
| COc1cc2ncnc(NCCc3ccccc3Cl)c2cc1OC | -1.61% | -0.48% | -0.92% |
| CC(CN1CCN(C)CC1)C(=O)Nc1cccc(-c2ccc(-c3nc4ccccc4[nH]3)s2)c1 (stereo unspecified) | -1.1% | -1.46% | -3.97% |
| Nc1nccc2ccc(-c3ccncc3)cc12 | 5.87% | 7.14% | 6.25% |
| CCCCCCCN1CC[C@@H](CCC(O)c2ccnc3ccc(OC)cc23)[C@@H](CC)C1 (stereo partly specified) | -0.47% | 0.63% | 0.73% |
| ON=C1CCc2cc(-c3nc(-c4ccc(OCCN5CCCCC5)cc4)[nH]c3-c3ccncc3)ccc21 | -1.78% | -1.49% | -1.7% |
| CCCN(CCCN(CCCN(CCC)C(C)C)c1cc(C)nc(Nc2ccc(Cl)cc2)n1)C(C)C | 9.21% | 7.26% | 6.27% |
| O=c1nc(NCCCCCN2CCC(c3c[nH]c4ccccc34)CC2)[nH]cc1Cc1ccc(Cl)c(Cl)c1 | 2.65% | 2.12% | 2.08% |
| CSc1ccc(CN2CCC(NC(=O)c3ccc(-c4ccc(N(C)C)cc4)s3)CC2)cc1 | 1.5% | 0.28% | 2.99% |
| CCCN(CCC)C(=O)c1cc(C(=O)N[C@@H](Cc2ccccc2)[C@H](O)CNCc2cccc(C(F)(F)F)c2)cc(N2CCCCS2(=O)=O)c1 | -1.33% | -0.49% | -0.16% |
| Fc1cccc(COc2ccc(Nc3ncnc4sc(C#CCNC5CCC5)cc34)cc2Cl)c1 | 6.7% | 5.05% | 2.46% |
